Only some compounds are listed: those with a hit (about 1.3% of all), similar ones and a draw of the others.
Mtb hypoxia inh: inhibitors of hypoxia-regulated fluorescent reporter in Mycobacterium tuberculosis; M. tuberculosis hypoxia-regulated fluorescent reporter, fluorescence; fluorescence inhibition, % (concentration not given with the values); 300,000 tested, 0.1% active; AID 1159583; in the data active = fluorescence inhibition mostly above about 23%, no sharp cut-off; inactive = mostly below about 17%
MazF activator: MazEF (E. coli) toxin RNase activation | P0AE70 | FAM/BHQ RNA-DNA oligo cleavage fluorescence, 5 h | activation, % at 20 µM | 350,000 tested, 0.32% active | AID 504720; in the data active = activation above about 50%
TcdB inh: TcdB glycohydrolase inhibition; AID 652162; 350,000 tested, 0.24% active; TcdB glycohydrolase enzymatic assay, plate reader; inhibition, % at 9.99 µM; P18177; in the data active = inhibition above about 10%
Target sequence (P18177 whole entry, looked up): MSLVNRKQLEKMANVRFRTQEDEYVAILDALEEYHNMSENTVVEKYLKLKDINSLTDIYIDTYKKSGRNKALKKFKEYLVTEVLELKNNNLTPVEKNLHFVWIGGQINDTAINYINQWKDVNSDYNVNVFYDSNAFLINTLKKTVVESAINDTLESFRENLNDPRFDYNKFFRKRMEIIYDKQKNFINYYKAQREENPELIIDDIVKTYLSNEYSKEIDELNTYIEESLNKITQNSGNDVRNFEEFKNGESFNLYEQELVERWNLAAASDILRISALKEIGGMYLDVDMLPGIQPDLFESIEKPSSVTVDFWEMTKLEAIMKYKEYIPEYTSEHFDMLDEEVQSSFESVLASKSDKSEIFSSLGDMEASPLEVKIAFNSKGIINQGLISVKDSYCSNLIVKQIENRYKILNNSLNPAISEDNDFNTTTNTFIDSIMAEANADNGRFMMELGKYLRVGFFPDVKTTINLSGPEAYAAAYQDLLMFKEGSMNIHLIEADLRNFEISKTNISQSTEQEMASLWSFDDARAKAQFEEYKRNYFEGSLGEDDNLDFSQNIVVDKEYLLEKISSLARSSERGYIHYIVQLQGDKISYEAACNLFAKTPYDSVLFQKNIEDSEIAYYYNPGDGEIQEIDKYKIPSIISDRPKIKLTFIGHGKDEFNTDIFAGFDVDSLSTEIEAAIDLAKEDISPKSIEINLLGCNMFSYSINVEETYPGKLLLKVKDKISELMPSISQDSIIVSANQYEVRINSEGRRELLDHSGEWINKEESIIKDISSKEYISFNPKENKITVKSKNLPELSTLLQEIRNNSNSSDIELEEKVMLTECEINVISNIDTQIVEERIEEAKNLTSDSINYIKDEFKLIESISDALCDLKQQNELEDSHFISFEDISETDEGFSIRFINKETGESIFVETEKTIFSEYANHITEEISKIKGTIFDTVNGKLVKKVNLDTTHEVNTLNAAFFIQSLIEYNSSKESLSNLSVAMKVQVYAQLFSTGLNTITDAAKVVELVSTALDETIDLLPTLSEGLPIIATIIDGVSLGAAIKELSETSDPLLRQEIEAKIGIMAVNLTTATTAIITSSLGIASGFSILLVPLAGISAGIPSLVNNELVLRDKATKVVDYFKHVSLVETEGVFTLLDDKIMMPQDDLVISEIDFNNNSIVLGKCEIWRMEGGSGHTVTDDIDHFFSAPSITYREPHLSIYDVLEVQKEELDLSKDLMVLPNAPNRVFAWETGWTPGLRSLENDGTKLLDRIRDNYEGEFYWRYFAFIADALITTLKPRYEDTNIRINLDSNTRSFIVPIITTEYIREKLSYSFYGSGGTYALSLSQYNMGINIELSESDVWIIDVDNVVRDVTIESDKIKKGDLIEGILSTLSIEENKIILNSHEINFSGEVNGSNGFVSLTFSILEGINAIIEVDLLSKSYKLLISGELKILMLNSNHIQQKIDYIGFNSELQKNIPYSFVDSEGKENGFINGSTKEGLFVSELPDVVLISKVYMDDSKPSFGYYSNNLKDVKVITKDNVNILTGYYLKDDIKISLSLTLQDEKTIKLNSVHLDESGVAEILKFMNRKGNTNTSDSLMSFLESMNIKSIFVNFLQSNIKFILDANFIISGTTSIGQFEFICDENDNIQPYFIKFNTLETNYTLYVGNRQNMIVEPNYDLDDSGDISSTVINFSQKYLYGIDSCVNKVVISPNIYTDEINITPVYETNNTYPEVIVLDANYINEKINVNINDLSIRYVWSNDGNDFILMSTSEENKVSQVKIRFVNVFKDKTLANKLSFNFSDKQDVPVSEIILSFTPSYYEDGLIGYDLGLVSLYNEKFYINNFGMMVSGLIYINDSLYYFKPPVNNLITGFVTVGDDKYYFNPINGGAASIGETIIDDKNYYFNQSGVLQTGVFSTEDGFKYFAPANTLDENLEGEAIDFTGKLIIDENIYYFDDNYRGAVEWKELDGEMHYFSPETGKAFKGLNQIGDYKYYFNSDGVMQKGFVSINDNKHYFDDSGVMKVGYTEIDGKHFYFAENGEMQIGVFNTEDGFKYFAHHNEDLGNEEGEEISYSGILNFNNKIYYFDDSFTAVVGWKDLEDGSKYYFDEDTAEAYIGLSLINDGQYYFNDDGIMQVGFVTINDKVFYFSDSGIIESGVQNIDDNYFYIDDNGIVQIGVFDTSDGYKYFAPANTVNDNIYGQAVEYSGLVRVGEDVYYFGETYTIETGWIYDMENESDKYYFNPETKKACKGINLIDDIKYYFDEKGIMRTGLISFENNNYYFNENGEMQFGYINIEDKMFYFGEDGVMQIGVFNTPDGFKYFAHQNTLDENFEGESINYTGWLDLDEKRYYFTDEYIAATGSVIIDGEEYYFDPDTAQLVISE
Sa ugtP lethal: kills S. aureus RN4220 lacking UgtP; S. aureus RN4220 ugtP deletion, OD600 growth, 16 h; growth inhibition, % (concentration not given with the values); 330,000 tested, 0.54% active; AID 1259309; in the data active = growth inhibition above about 68%;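 note: plate controls were untreated wells for no effect and antibiotic for full effect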
Sa RN4220 lethal: kills Staphylococcus aureus RN4220; S. aureus RN4220 growth, OD600, 16 h; inhibition, % (no concentration beside the values); 330,000 tested, 0.33% active; in the data active = inhibition above about 85%;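 note: plate controls were untreated cells for no effect and reference antibiotic for full effect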
PfHsp40 yeast: rescue of PfHsp40-mediated yeast toxicity. growth rescue, % at 12.5 µM. AID 504582. S. cerevisiae expressing PfHsp40, growth rescue, ATP luminescence. 340,000 tested, 0.68% active; in the data active = growth rescue above about 28%, passing the limit was not always enough; inconclusive = no clear call, values can overlap the other calls;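 note: yeast W303a lacking pdr1 and pdr3 grown in galactose medium; growth measured after three days at 30 °C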
An asterisk follows results filed as active.

How did C[C@H](CO)N1C[C@H](C)[C@@H](CN(C)S(=O)(=O)c2ccc(F)cc2)Oc2ncc(-c3ccncc3)cc2C1=O do in these assays?
TcdB inh: -2

What do the screens show for `COc1ccc(CN(C)C[C@@H]2Oc3c(NS(=O)(=O)c4ccc(F)cc4)cccc3C(=O)N([C@@H](C)CO)C[C@H]2C)cc1`?
TcdB inh: 0

What do the screens show for `CN(N=Cc1ccc(Cl)cc1)c1ncc(Cl)cc1C(F)(F)F`?
Mtb hypoxia inh: 8; Sa ugtP lethal: 98*; Sa RN4220 lethal: -11

What do the screens show for `CCOc1cc(C=NNC(=O)c2ccc(CN3CCOCC3)cc2)ccc1OC`?
Mtb hypoxia inh: 1; Sa ugtP lethal: -2; Sa RN4220 lethal: 4

Results for O=C(CC1CC1)N1CC2(C1)[C@H](c1ccccc1)[C@@H](CO)N2Cc1cccc(F)c1 ?
TcdB inh: -1

How did Nc1nc(Cn2nnc(-c3ccccc3Cl)n2)nc(N2CCOCC2)n1 do in these assays?
Mtb hypoxia inh: -4; MazF activator: -7; Sa ugtP lethal: 0; Sa RN4220 lethal: 1; PfHsp40 yeast: 0

How did Oc1ccc(Nc2nc(Cl)nc(NCc3ccco3)n2)cc1 do in these assays?
Mtb hypoxia inh: 8; MazF activator: 6; TcdB inh: 13*; Sa ugtP lethal: 0; Sa RN4220 lethal: 6; PfHsp40 yeast: -2

How did CCCCOc1ccc2c(c1)C(=O)c1cc(O)ccc1-2 do in these assays?
Mtb hypoxia inh: 2; MazF activator: 2; TcdB inh: 5; Sa ugtP lethal: 92*; Sa RN4220 lethal: 20; PfHsp40 yeast: 284*

What do the screens show for `CN1C(=O)c2cc(NC(=O)Nc3ccc(Cl)cc3)ccc2OC[C@H]2O[C@H](CC(=O)O)CC[C@@H]21`?
TcdB inh: 1

Results for c1cc2c(cc1C1CCCCC1)c1c3n2CCCNC3CCC1 (configuration not stated) ?
MazF activator: 19; Sa ugtP lethal: 87*; Sa RN4220 lethal: 89*; PfHsp40 yeast: 0

What do the screens show for `COc1cc(CN2CCCCCC2)cc(OC)c1OC`?
Mtb hypoxia inh: 10; MazF activator: -7; TcdB inh: 1; Sa ugtP lethal: 2; Sa RN4220 lethal: -2; PfHsp40 yeast: -1

What do the screens show for `CC1CCN(CCCNC(=O)c2coc3nc4ccccc4nc23)CC1`?
Mtb hypoxia inh: 10; MazF activator: 6; Sa ugtP lethal: 1; Sa RN4220 lethal: 3; PfHsp40 yeast: 0

How did O=S(=O)(Nc1ccc(-n2cccc2)cc1)c1ccc(Cl)c(Cl)c1 do in these assays?
Mtb hypoxia inh: 3; MazF activator: -19; TcdB inh: -1; Sa ugtP lethal: -30; Sa RN4220 lethal: -12; PfHsp40 yeast: 66*

How did CCOC(=O)CSc1nc2cc3c(cc2cc1C#N)OCO3 do in these assays?
MazF activator: 3; Sa ugtP lethal: -6; Sa RN4220 lethal: 2; PfHsp40 yeast: 0

How did Cc1ccc(S(=O)(=O)N2[C@@H](c3cccc(Cl)c3)C(C(=O)O)=CC[C@H]2c2cccc(Cl)c2)cc1 do in these assays?
MazF activator: -3; TcdB inh: 0; PfHsp40 yeast: 12

Results for COc1ccc(C(=O)c2c(C(F)(F)F)oc3c2C(=O)c2ccccc2C3=O)cc1 ?
MazF activator: 14; Sa ugtP lethal: 33; Sa RN4220 lethal: 94*; PfHsp40 yeast: 0

Results for CC(C)C(CO)NC(=O)c1ccc2c3n(nc2c1)-c1ccc(Cl)cc1CO3 (configuration not stated) ?
Mtb hypoxia inh: 4; Sa ugtP lethal: 7; Sa RN4220 lethal: 5

What do the screens show for `CCCNC(=O)C[C@@H]1CC[C@@H]2[C@H](COC[C@H](O)CN2Cc2ccc(Cl)c(Cl)c2)O1`?
TcdB inh: 0

How did Cn1cccc1C(=O)OCc1ccc(C(C)(C)C)cc1 do in these assays?
Mtb hypoxia inh: -4; MazF activator: -5; TcdB inh: 2; Sa ugtP lethal: 94*; Sa RN4220 lethal: -4; PfHsp40 yeast: 0

What do the screens show for `COc1ccc(NC(=O)N(C)C[C@H]2OCCCC[C@H](C)Oc3ccc(NC(=O)CCCN(C)C)cc3C(=O)N([C@@H](C)CO)C[C@H]2C)cc1`?
TcdB inh: 2

Screening results deposited in PubChem by several laboratories.
